This is a sample that favours compounds with a hit; in the whole collection about 2.4% have one here.
GLS inhibitor: qHTS for Inhibitors of Glutaminase (GLS) | Glutaminase kidney isoform, mitochondrial (Homo sapiens), O94925 | actives 0.21% (n = 410,000) | AID 624170, 2012 | GLS enzymatic activity, qHTS titration | Potency, µM (highest dose often 45.5 µM), most hits filed as inhibitors
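Glutamate formation by hKGA was monitored fluorometrically using coupled glutamate oxidase, HRP and Amplex Red. Substrate was added as 1 mM L-glutamine solution; incubation was 30 min at RT after an initial read.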
Pol beta inh: qHTS Assay for Inhibitors of DNA Polymerase Beta; Pol beta primer extension/strand displacement, fluorescence kinetic; actives 1.3% (n = 340,000); Potency, µM (doses to about 114 µM), usual class: inhibitors; P06746
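Preincubation: enzyme (10 nM) with compound, 15 min, RT. Reaction: substrate added to 50 nM final. Reads: 0 and 10 min. Analysis: normalized, Hill fit.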
APE1 inh: qHTS Assay for Inhibitors of the Human Apurinic/apyrimidinic Endonuclease 1 (APE1). DNA repair nuclease/redox regulator APEX1 (Homo sapiens), P27695. AID 2517, 2012. recombinant APE1, TAMRA/BHQ-2 abasic DNA cleavage fluorescence. Potency, µM (top dose mostly 65.8 µM), usual class: inhibitors. actives 0.35% (n = 350,000); further: nearly all actives have a fitted effect of over 55% in size
Target sequence (P27695 whole entry, looked up): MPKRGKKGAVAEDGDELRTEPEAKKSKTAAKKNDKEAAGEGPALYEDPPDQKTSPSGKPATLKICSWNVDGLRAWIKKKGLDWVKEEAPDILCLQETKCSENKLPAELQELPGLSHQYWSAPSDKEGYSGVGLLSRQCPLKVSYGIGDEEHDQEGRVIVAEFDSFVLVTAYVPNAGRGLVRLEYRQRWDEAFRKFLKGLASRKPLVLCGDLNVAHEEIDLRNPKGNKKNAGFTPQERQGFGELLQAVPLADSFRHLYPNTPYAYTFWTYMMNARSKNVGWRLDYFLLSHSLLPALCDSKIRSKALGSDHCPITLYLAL
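Readout is kinetic fluorescence (ex 525, em 598 nm) from cleavage of 50 nM TAMRA/BHQ-2 THF abasic duplex by 0.75 nM APE1, compound added 15 min beforehand at RT.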
Pol iota inh: qHTS for Inhibitors of Polymerase Iota | DNA polymerase iota (Homo sapiens), Q9UNA4 | Pol iota fluorescent replication assay, 10 min | Potency, µM (titrated, usually from 115 µM), most hits filed as inhibitors | actives 1% (n = 390,000) | AID 588590, 2011
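Pol iota at 10 nM preincubated 15 min with compounds at room temperature; reaction started with fluorescent substrate, 50 nM final. Fluorescence read kinetically at 0 and 10 min; buffer-only wells as negative control.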
Pol eta inh-1: qHTS for Inhibitors of Polymerase Eta | actives 1.2% (n = 390,000) | Potency, µM (top dose mostly 114 µM), most hits filed as inhibitors | recombinant Pol eta, fluorescent DNA replication assay
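Pol eta at 10 nM preincubated with compounds 15 min at room temperature; reaction started with fluorescent substrate (50 nM final) and read kinetically at 0 and 10 min.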
Pol kappa inh-1: qHTS for Inhibitors of Polymerase Kappa; DNA polymerase kappa (Homo sapiens), Q9UBT6; Potency, µM (titrated, usually from 107 µM), most hits filed as inhibitors; purified Pol kappa, fluorescent DNA synthesis assay, 10 min; actives 0.53% (n = 400,000)
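50 nM final substrate added after 15 min RT preincubation of 10 nM Pol kappa with compound; fluorescence read at 0 and 10 min.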
GALK confirm: Confirmation Assay for Inhibitors of Human Galactokinase (GALK) | shares compounds with Pol eta inh-1 | purified GALK, Kinase-Glo ATP depletion luminescence | Potency, µM (titrated, usually from 115 µM), usual class: inhibitors | actives 70% (n = 150) | AID 2015, 2009
Redox cycling: Confirmatory Assay for Inhibitors of Human Galactokinase (GALK): Phenol-HRP redox assay counterscreen; actives 40% (n = 150); shares compounds with Pol eta inh-1; Potency, µM (top dose mostly 115 µM), hits mostly inhibitors; Phenol red-HRP H2O2 redox cycling, absorbance 600 nm; AID 2035, 2009
HEK293 viability: Secondary Assay for Inhibitors of Human Galactokinase (GALK): HEK-293 Cell Viability Assay. shares compounds with Pol eta inh-1. HEK-293 viability, ATP luminescence (CellTiter-Glo), 24/48 h. Potency, µM (titrated, usually from 46.1 µM), actives largely listed as inhibitors. actives 10% (n = 170)
Pol kappa inh-2: qHTS for Inhibitors of Polymerase Kappa: Confirmatory Assay for Cherry-picked Compounds | actives 76% (n = 920) | purified Pol-kappa, fluorescent strand-displacement substrate | shares compounds with Pol eta inh-1 | Potency, µM, most hits filed as inhibitors | AID 720501, 2013
Pol eta inh-2: qHTS for Inhibitors of Polymerase Eta: Confirmatory Assay for Cherry-picked Compounds | AID 720502, 2013 | Potency, µM, actives largely listed as inhibitors | actives 64% (n = 2,600) | Pol eta primer extension, TAMRA/BHQ fluorescence, 10 min | shares compounds with Pol eta inh-1
Numbers stand for hits; n = inactive; u = inconclusive; x = no result shown; [ ] = remark or other dose. The call rests on the fitted dose curve; in most records, active means well fitted curve in the direction sought with a large enough effect; inconclusive means small, poorly fitted or top-dose-only effect, or another doubt; inactive means no such curve, though single readings can be large; an effect the other way counts as inactive or inconclusive.

SMILES	GLS inhibitor	Pol beta inh	APE1 inh	Pol iota inh	Pol eta inh-1	Pol kappa inh-1	Pol eta inh-2	others
CC(=O)OCC1=C(C(=O)O)N2C(=O)C(NC(=O)COc3ccc(F)cc3)C2SC1 (stereo unspecified)	u	x	n	5.6µM	8.9µM	22µM	27
O=C(N/N=C/c1c[nH]c2ccccc12)c1sc2ccccc2c1Cl	n	n	n	n	n	n	x
C=CC1=C(C(=O)O)N2C(=O)C(NC(=O)Cc3ccccc3)C2SC1 (stereo unspecified)	u	u	u	13µM	22µM	79µM	67
COC(=O)/C=C1\S/C(=N/N=C/c2ccccc2)NC1=O	n	n	n	n	n	n	x
O=C(CNC(=O)c1cccs1)NCC(=O)OCc1c(F)cccc1Cl	n	n	n	n	n	n	x
Cc1c(NC(=O)C(C)OC(=O)c2ccc([N+](=O)[O-])s2)c(=O)n(-c2ccccc2)n1C (stereo unspecified)	n	10µM	u	u	50µM	u	u
CCc1onc(C)c1C(=O)Nc1cc(C)ccc1OC	n	n	n	n	n	n	x
Cc1nnc(SCC2=C(C(=O)O)N3C(=O)C(NC(=O)c4cc(F)c(F)cc4Cl)C3SC2)s1 (stereo unspecified)	n	u	n	u	20µM	u	34
CCSc1nc2sc3c(c2c(=O)n1-c1ccccc1)CCN(C(C)C)C3	n	n	n	n	n	n	x
COc1cc(-c2[nH]nc3c2C(c2ccoc2)C(C#N)=C(N)O3)cc(OC)c1OC (stereo unspecified)	n	18µM	n	u	u	u	u
CC1CCC(NC(=O)CN2C(=O)c3cccnc3Oc3ccc(Cl)cc32)CC1 (stereo unspecified)	n	n	n	n	n	n	x
Cc1ccc([C@@H]2CC=C(C(=O)O)[C@H](c3ccc(C(C)(C)C)cc3)N2S(=O)(=O)c2ccc(C)cc2)cc1	n	x	n	u	89.1µM	n	x	Pol kappa inh-2=u
COc1ccc(/C=C2/SC(=O)N(CCC(=O)Nc3ccc(C)cc3)C2=O)cc1OC	x	n	n	x	x	x	x
O=C(COc1ccc(/C=N/NC(=O)c2ccncc2)cc1)Nc1ccc([N+](=O)[O-])cc1	n	n	n[12.4 µM]	n	n	n	x
O=C(O)c1ccc(/C=N/Nc2ccc(S(=O)(=O)N3CCCC3)cc2[N+](=O)[O-])cc1	n	n	n	n	n	n	x
O=C(O)c1cccc(-n2cccc2/C=C\[N+](=O)[O-])c1	n	u	13µM	u	20µM	50µM	60
S=c1[nH]nc(-c2ccco2)n1/N=C/C=C/c1ccco1	n	35µM	n	11µM	28µM	79µM	85
O=C(O)c1ccc(/C=C/c2nc3sc4c(c3c(=O)[nH]2)CCC4)cc1	n	n	u	14µM	22µM	u	u
COc1ccccc1-n1c(SC)nc(O)cc1=O	n	n	n	n	n	n	x
CCOC(=O)CSc1nc2c(sc(=S)n2-c2ccc(OCC)cc2)c(=O)[nH]1	n	n	n	n	n	n	x
N#C/C(=C(/O)COc1ccc(Cl)cc1)c1nc2ccccc2s1	n	n	n	n	n	n	x	GALK confirm=u;Redox cycling=n;HEK293 viability=n
COc1cc(NC(=O)C2CC(=O)N(CCc3ccccc3)C2)cc(OC)c1 (stereo unspecified)	n	x	n	n	n	n	x
Cc1cc(CNC(=O)c2cccc3c2C(=O)c2ccc(-c4ccc(F)cc4OCc4ccccc4)cc2S3(=O)=O)c(C(F)(F)F)o1	n	x	n	40µM	20µM	79µM	54
NC(=O)C1CCN(c2nc(-c3cccc4sc5ccccc5c34)cs2)CC1	x	x	n	x	x	x	x
COc1ccc(C/C(O)=C(\C#N)c2nc3ccccc3s2)cc1	n	n	n	n	n	n	x	GALK confirm=42.1µM;Redox cycling=n;HEK293 viability=n
SMILES	GLS inhibitor	Pol beta inh	APE1 inh	Pol iota inh	Pol eta inh-1	Pol kappa inh-1	Pol eta inh-2	others
O=C(O)c1ccc2nc(-c3cc4cc(F)ccc4oc3=O)[nH]c2c1	n	35µM	x	u	35µM	n	60
COc1cc(NC(=O)C2Cc3ccccc3CN2S(C)(=O)=O)cc(OC)c1 (stereo unspecified)	n	n	n	n	n	n	x
CCOC(=O)c1c(N2C(=O)Nc3ccccc3N2O)n[nH]c1-c1cccc(Cl)c1	n	n	n	n	n	n	x
O=C(CNC(=O)c1ccccc1Cl)N/N=C/c1ccc([N+](=O)[O-])s1	n	n	n	n	n	n	x
c1ccc2c(c1)OCC(c1nnc3sc(-c4cnccn4)nn13)O2 (stereo unspecified)	n	n	n	u	89µM	n	u
Cc1ccc(Cl)c2c1N[C@@H](c1ccc(C(=O)O)cc1)[C@H]1CC=C[C@@H]21	n	15.8µM	x	31.6µM	u	31.6µM	u	Pol kappa inh-2=75.2
CCC1=C2CC[C@H]3C(=O)N(CC)C(=O)[C@H]3[C@H]2[C@@]2(C)C(=NCC(=O)OC)OC(=O)N2C1=O	x	x	n	x	x	x	x
CCS(=O)(=O)C1=NN2C(=N)/C(=C\c3ccc(OS(=O)(=O)c4ccccc4)cc3)C(=O)N=C2S1	n	u	n	u	45µM	n	x	GALK confirm=38µM;Redox cycling=n;HEK293 viability=n
CCCCn1c(O)c2n(c1=O)Cc1ccccc1N=C2c1ccccc1	n	x	x	x	x	x	x

Bioassay records as filed in PubChem.
